Assay outcomes (PubChem BioAssay)
D2 antag: antagonizes the human D2 dopamine receptor; P14416; inhibition, % at 10 µM; actives 2% (n = 340,000); HEK293 TREx D2 cells, calcium flux, dopamine EC80; in the data active means inhibition above about 30%; inactive means below that, where a call was filed; further: 0% is about no effect
Target sequence (P14416 whole entry, looked up): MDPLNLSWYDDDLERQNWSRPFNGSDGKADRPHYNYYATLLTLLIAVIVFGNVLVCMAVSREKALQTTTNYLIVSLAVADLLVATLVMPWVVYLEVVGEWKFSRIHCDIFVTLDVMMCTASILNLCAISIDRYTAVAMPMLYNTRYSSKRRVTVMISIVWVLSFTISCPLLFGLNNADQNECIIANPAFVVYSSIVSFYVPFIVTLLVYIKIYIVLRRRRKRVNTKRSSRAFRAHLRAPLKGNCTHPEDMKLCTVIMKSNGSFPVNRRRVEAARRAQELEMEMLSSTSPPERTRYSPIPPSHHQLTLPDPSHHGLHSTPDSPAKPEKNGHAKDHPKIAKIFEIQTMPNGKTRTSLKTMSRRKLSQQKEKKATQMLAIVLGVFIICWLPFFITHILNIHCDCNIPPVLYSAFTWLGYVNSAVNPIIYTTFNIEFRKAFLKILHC
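Compounds are added to dye-loaded, induced HEK293 T-REx cells coupled to calcium release via D2; after a 3 min kinetic read an EC80 dopamine stimulus is given and fluorescence is recorded for 3 more min.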
D2 ag-1: activates the human D2 dopamine receptor | P14416 | HEK293 T-REx D2 cells, calcium flux agonist mode | activation, % at 2 µM | actives 0.53% (n = 340,000);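 active means activation over 3 SD above normal in the single-dose calcium agonist read, cut at about 30% in these data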; further: 0% is about no effect
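Agonism scored from kinetic calcium signal (1 read/sec, 180 s) following compound pin transfer, after a 10 s baseline. Cells: HEK293 Trex line expressing inducible D2 receptor coupled to calcium, dye-loaded after overnight culture at 30 C.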
D2 PAM-1: positively modulates the human D2 dopamine receptor allosterically; potentiation, % at 10 µM; AID 485347; HEK293 T-REx D2, calcium flux, EC20 dopamine potentiation; actives 0.34% (n = 340,000);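 active means potentiation over 3 SD above the plate norm, cut at about 30% in these data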; further: 0% is about no effect
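Tetracycline-induced Hek293 Trex D2 cells, force-coupled to calcium, loaded with no-wash calcium dye. Compound added with 180 s kinetic read for agonism, then EC20 dopamine and a further 180 s read for potentiation.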
D2 ag-2: human D2 receptor agonism in beta-arrestin assay; P14416; DiscoveRx PathHunter D2 beta-arrestin, luminescence, 90 min; 100% = 57 uM dopamine signal; activation, % (no concentration beside the values); actives 0.084% (n = 360,000); AID 624465; in the data active means activation above about 40%; inconclusive means between about 15% and that limit
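Agonist mode: compounds alone added to overnight-plated D2 PathHunter cells for 90 min at 37 C, with 57 uM final dopamine (EC100) defining full response. Beta-arrestin recruitment detected by chemiluminescent reagent, read after 1 h at ambient temperature.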
D2 PAM-2: potentiates the human D2 dopamine receptor allosterically. actives 0.23% (n = 360,000). DiscoveRx D2 beta-arrestin cells, luminescence, 90 min; 100% = 57 uM dopamine signal. potentiation, % (no concentration beside the values). P14416; in the data active means potentiation above about 50%; inconclusive means mostly about 30% to 49%
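PathHunter D2 cells, attached overnight at 37 deg C, received compound in DMSO plus dopamine at EC20 (50 nM final) for 90 min at 37 deg C. Beta-arrestin recruitment was read as luminescence after 1 h with detection reagent at ambient temperature.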
* hit, by the source's call; ? = inconclusive; nt = not tested or not shown; ! = not confirmed by another sample. Compounds with a hit are over-represented: about 2.4% of the library has one in this group of screens.

SMILES	D2 antag	D2 ag-1	D2 PAM-1	D2 ag-2	D2 PAM-2
CC(=NNC(=S)N1CC2CCC(CC2)C1)c1cnccn1	nt	nt	nt	?	97*
CCc1ccc2[nH]c(=O)c(CN(Cc3ccc(F)cc3)C(c3nnnn3CCN3CCOCC3)C(C)C)cc2c1 (stereo not given)	-18	-6	31*	-4	-19
COC(=O)c1[nH]c2c(c1C)C(=O)CC(c1ccc(OC)c(OC)c1)C2 (stereo not given)	nt	nt	nt	1	7
Cc1ccccc1NC1=C(C(=O)c2ccccc2)N(C)S(=O)(=O)c2ccccc21	3	1	-9	-2	-20
COc1ccc(/C=N/N2C(=O)CSC2=S)cc1Br	33*	8	-4	-2	-2
C=CCn1c(COc2ccccc2)nnc1SC(C)C(=O)N/N=C/c1cc(Cl)ccc1O (stereo not given)	5	-1	-4	5	58*
COc1ccc(NC(=O)CN(C)C(=O)c2ccc(S(=O)(=O)Nc3ccccc3C)cc2)cc1	-3	0	-8	-4	4
N/C(=N\OC(=O)c1cccc(Cl)c1)c1cccnc1	19	0	2	?	138*
CCOc1ccc(/C=C/c2nc(C#N)c(N3CCN(c4ccc(OC)cc4)CC3)o2)cc1	nt	0	-1	nt	nt
COc1ccccc1CNC(=O)CCCN1C(=O)CSc2c1c(C)nn2-c1ccccc1	nt	nt	-12	nt	nt
COc1c2c(cc3c1C(CC(O)Cc1ccccc1)N(C)CC3)OCO2 (stereo not given)	57*	2	-26	-1	-10
CCc1ccc(-n2c(=O)c3c(C)c(C(=O)N(C)C)sc3n(CC(=O)NCC3CCCO3)c2=O)cc1 (stereo not given)	-8	-1	-2	2	-5
Cc1ccc(CNC(=O)CCn2cc(-c3ccc(F)cc3)nc2-c2ccncc2)cc1	-7	-1	-13	-3	-16
CC[C@]1(C(=O)OC)[C@H]2C(=O)N(C)C(=O)[C@H]2[C@H]2CN=C(SC)N21	nt	nt	nt	0	nt
CCN1CCN(c2ccc([N+](=O)[O-])c(Sc3nc4ccccc4[nH]3)c2)CC1	87*	-2	-25	-6	-21
COCCCNC(=O)Cn1ncc2ccsc2c1=O	30*	0	0	-3	0
CN1CCN(S(=O)(=O)c2cccc(C(=O)Nc3ccc(Br)cc3Br)c2)CC1	nt	nt	nt	-2	13
COC(=O)COc1ccc2oc(=O)cc(-c3cc4cccc(OC)c4o3)c2c1	46*	0	1	0	4
CCCSc1nnc2c(n1)OC(CC)N(C(C)=O)c1ccccc1-2 (stereo not given)	nt	nt	-1	nt	nt
COc1ccc(C(CNC(=O)COc2ccc(Cl)c(C)c2)N2CCCCC2)cc1 (stereo not given)	37*	0	-27	0	-34
CCC(Sc1nc2cc(OC)c(OC)cc2c(=O)n1Cc1ccc(OC)cc1)C(=O)NCCOC (stereo not given)	-1	0	31*!	-2	-2
CCc1ccc(S(=O)(=O)c2cn(Cc3ccc(OC)cc3)c3cc(OC)c(OC)cc3c2=O)cc1	nt	1	-2	nt	nt
c1c(C2CCCCC2)n[nH]c1CN1CCCCC1	40*	0	-22	-1	-42
CCN(C(=O)c1cn(C)c(=O)c2ccccc12)c1cccc(C)c1	nt	1	15	nt	nt
CCN1C(=O)c2ccccc2Sc2ccc(C(=O)NCCCN(CC(C)C)CC(C)C)cc21	42*	1	-11	-2	-11
SMILES	D2 antag	D2 ag-1	D2 PAM-1	D2 ag-2	D2 PAM-2
CCOc1ccc(CC(=O)OCN2C(=O)c3ccccc3C2=O)cc1	2	-1	30*	0	-12
O=C(COC(=O)c1cccnc1)Nc1cccc2ccccc12	32*	0	2	-7	-5
COc1ccccc1C(=O)Nc1ccc(N2CCN(Cc3ccccc3)CC2)cc1	-8	4	5	0	-19
O=C(Nc1cc(C(F)(F)F)ccc1Cl)C1CCN(c2nnc(-n3cccc3)s2)CC1	62*	0	-18	0	-22
CCN(C(=O)c1ccc(Br)o1)C1CCS(=O)(=O)C1 (stereo not given)	-6	-1	20	12	-7
CC(=O)Nc1ccccc1OCc1cc(=O)n2c(C)csc2n1	nt	0	10	nt	nt
Clc1ccc(-c2noc3ncnc(NCCc4ccccc4)c23)cc1	nt	0	6	nt	nt
O=C(C1CCN(S(=O)(=O)c2ccccc2)CC1)N1CCN(c2ccccc2F)CC1	32*	-1	10	-2	-3
COc1cc(N)ccc1NC(=O)c1cccs1	11	0	9	9	79*
COc1ccccc1CNC(=O)c1ccc2c(c1)CCN2S(=O)(=O)c1ccc(Cl)cc1	nt	1	3	nt	nt
O=C1Cc2ccccc2C(c2ccc(Cl)cc2)N1 (stereo not given)	0	0	4	-2	-3
CCCNC(=O)Cn1c(=O)n(CC(=O)N2CCCCC2)c(=O)c2sccc21	-10	1	6	-15	-28
O=C(Cc1ccc(Cl)cc1)Nc1ccc(-c2cc3ccccc3oc2=O)c(Cl)c1	46*	0	8	-6	10
Cn1nc(C(=O)Nc2ccc(Br)cc2)cc1C(=O)Nc1ccc(Br)cc1	38*	0	4	-5	-12
COc1ccc(-c2nc3sc(CCNC(=O)c4cccc(C(F)(F)F)c4)c(C)n3n2)cc1	nt	0	-4	nt	nt
CCC(=O)N1CCc2cc(S(=O)(=O)NCCC(=O)N3CCN(c4ccccn4)CC3)ccc21	15	-1	39*	1	3
CCCCNC(=O)[C@@](CC)(ONc1ccccc1C(F)(F)F)c1cccc2ccccc12	6	0	-2	-5	-14
Cc1ccc(S(=O)(=O)c2nnn3c2nc(NC2CCCCC2)c2sccc23)cc1C	nt	-1	5	nt	nt
CC1(C)CC2CC(C)(CN2C(=O)COC(=O)c2cncc(Br)c2)C1 (stereo not given)	6	1	-3	9	-3
O=C1Cc2ccccc2Sc2cc(OCCCN3CCCCC3)ccc21	-6	2	-31	-7	-34
C=C(C)C(=O)Nc1cccc(C2=NOC3(C2)C[C@H](C(N)=O)N(C(=O)COc2ccc(Cl)cc2)C3)c1 (stereo not given in full)	35*	0	-1	2	-12
COc1ccc(O)c(C(=O)c2cc(C(=O)NCCc3ccccc3)c(=O)n(CCc3ccccc3)c2)c1	-8	2	4	14	69*
O=C(Nc1ccc2c(c1)OCO2)C1CCN(Cc2cc3c(cc2O)OCO3)CC1	35*	-4	-16	-5	-18
Cc1nc(SCC(=O)Nc2cccc(Cl)c2)n[nH]1	-14	0	30*	-3	-6
Cc1cc(=O)n(CCCO)c(O)c1C#N	3	1	-5	7	?
CCOC1=C2[C@H](c3ccccc3)N(S(=O)(=O)c3ccc(C)cc3)C[C@H]2n2c(=O)n(-c3ccccc3)c(=O)n2C1	nt	nt	nt	-7	-4
COc1cc(C(=O)Nc2cccc3c2CCCC3)cc(OC)c1OC	14	-1	12	1	7
COc1cc(-c2nc(-c3ccc(C)nc3OC)no2)cc(OC)c1OC	2	1	-8	nt	nt
CCn1c(SCC(N)=O)nc2ccccc2c1=O	37*	0	3	0	-10
COc1ccc(CNc2nc(NCc3ccc(OC)cc3)c3[nH]cnc3n2)cc1	42*	0	4	6	18
